AID504770 – E. coli YBA685 growth inhibition, screen for V. cholerae RctB inhibitors; E. coli YBA685 rctB-dependent plasmid, OD600 growth, 3 h; hits give low values; z-score (test concentration not listed); actives 0.27% (n = 130,000); in the data active = z-score below about -2, passing the limit was not always enough
Polio RdRp inh – poliovirus RNA polymerase inhibition | poliovirus polymerase elongation, fluorescence polarization; hits give low values | % elongation, % (compound at 16.7 µg/mL) | actives 0.66% (n = 150,000) | AID 588519; in the data active = % elongation below about 90%
MbtI inh – blocks the Mycobacterium tuberculosis siderophore enzyme MbtI. AID 493033. purified MbtI enzyme, fluorescence intensity read-out. inhibition, % (no concentration beside the values). actives 0.89% (n = 100,000); in the data active = inhibition mostly above about 56%, no sharp cut-off; inactive = mostly below about 77%
MenB inh – Mtb MenB enzyme inhibition; P9WNP5; MenB enzyme assay, absorbance read-out; inhibition, % (test concentration not listed); actives 0.43% (n = 100,000); AID 540299; in the data active = inhibition above about 21%, passing the limit was not always enough
Target sequence (P9WNP5 whole entry, looked up): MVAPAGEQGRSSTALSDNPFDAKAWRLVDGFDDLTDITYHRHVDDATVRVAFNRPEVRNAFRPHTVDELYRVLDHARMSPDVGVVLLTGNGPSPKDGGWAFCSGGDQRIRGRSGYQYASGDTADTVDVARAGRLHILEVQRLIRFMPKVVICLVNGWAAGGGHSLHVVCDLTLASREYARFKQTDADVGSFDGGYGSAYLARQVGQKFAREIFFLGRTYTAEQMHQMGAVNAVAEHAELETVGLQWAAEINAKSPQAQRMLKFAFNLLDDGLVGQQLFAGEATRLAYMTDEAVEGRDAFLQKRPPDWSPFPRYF
Numbers without * were called inactive; . = no result given. Shown are actives, neighbours in structure and some others; about 1.4% of the full set was active somewhere.

SMILES	AID504770	Polio RdRp inh	MbtI inh	MenB inh
CNc1nc2[nH]c(=O)cc(O)c2s1	-0.35	.	-16	.
NC(=O)CSc1nnc(COc2ccccc2Cl)n1C1CC1	-0.5	.	-9	-24
CC(C)N=C(N)/N=C(\N)Nc1ccc(Cl)cc1	.	99	-16	0
CC(=O)C1=C(c2ccc(Cl)c(Cl)c2)N(C(C)=O)n2cnnc2S1	.	86*	.	.
Nc1nnc(SCC(O)Cn2c3c(c4ccccc42)CCCC3)s1 (stereo not drawn)	-0.1	103	.	25*
O=C(CSc1nnc(-c2cc3ccccc3[nH]2)n1-c1ccccc1)N1CCNC1=O	-0.35	58*	2	3
Cc1nc(/N=C(/N)Nc2cccc(Cl)c2C)[nH]c(=O)c1Cc1ccccc1	1.8	101	5	8
COc1ccc(-c2onc(C)c2C)cc1S(=O)(=O)N1CCc2ccccc21	.	102	.	.
Cc1ccc(C)c(N2CCN(C3=C(c4ccccc4)C(=O)c4ccccc43)CC2)c1	.	107	.	.
CC(C)CNC(=O)c1cccc(S(=O)(=O)N2CCCCC2)c1	-4.8*	105	-8	.
COC(=O)c1ccc2c(c1)N(Cc1ccc(Cl)cc1)C(=O)c1ccccc1S2(=O)=O	-1.1	.	.	.
Oc1ccc(C(=S)N2CCN(Cc3ccccc3)CC2)cc1	-0.4	98	94*	-15
CC(C)(C(=O)Nc1ccc2c(c1)OCO2)C(=O)Nc1ccc2c(c1)OCO2	0.3	103	4	41*
COc1ccc2c(c1)nc(SCC(=O)C(C)(C)C)n2C	0.35	98	53*	0
O=C(c1ccc2c(c1)N(Cc1ccccc1)C(=O)c1ccccc1S2=O)N1CCOCC1 (stereo not drawn)	0.45	100	0	-3
COc1ccc(CCNC(=O)CN(c2cc(C(F)(F)F)ccc2Cl)S(C)(=O)=O)cc1	.	108	.	.
CCN(CC)S(=O)(=O)c1ccc(NC(=O)CCc2c(C)nc3cc(-c4ccc(Cl)cc4)nn3c2C)cc1	.	107	.	.
CC(/C=C/c1ccccc1)=N\NC(N)=S	-0.45	103	91*	-121
CN1CCC(N(Cc2ccco2)C(=O)c2cc3sccc3n2Cc2ccccc2)CC1	-0.7	102	8	-22
C/C(=N/N1CCN(c2ccccc2)CC1)c1ccccc1	-0.7	103	-3	-22
Nn1c(SCc2ccccc2)n[nH]c1=S	-0.3	96	70*	-5
CCCC(=O)Nc1ccc(-c2nc3cc(C(C)C)ccc3o2)cc1	0	101	31	-5
CNc1nc(SCC(=O)OC)nc(N2CCOCC2)n1	1.1	104	3	56*
CCOc1cc(C(=S)N2CCOCC2)ccc1OC	-1.2	65*	.	-21
[N-]=[N+]=c1c(=O)ccc2c(=O)c3ccccc3c(=O)c1=2	-6.3*	82*	-3	-45
SMILES	AID504770	Polio RdRp inh	MbtI inh	MenB inh
Cc1nn(-c2ccc(F)cc2)c(-n2cccc2)c1C(=O)NCCCN1CCN(c2ccccc2F)CC1	.	108	.	.
NC(=O)c1ccc(-c2nnc(-c3ccccc3)o2)cc1	3.9	102	74	-11
CC(=O)C1=C(c2ccc(Cl)c(Cl)c2)N(C(C)=O)n2c(C)nnc2S1	.	89	.	.
O=C(Nc1ncnc2sc3c(c12)CCC3)c1ccccc1	-0.45	.	.	.
O=C(COC(=O)c1cc(-c2ccco2)nc2ccccc12)Nc1ccc(F)c(F)c1F	0.1	101	102	-24
O=S(=O)(CS(=O)(=O)Sc1ccc(Cl)cc1)Sc1ccc(Cl)cc1	-3.5*	99	49	-1
CCN(Cc1ccccc1)C(c1ccccn1)c1nnnn1C(C)(C)CC (stereo not drawn)	-0.35	99	3	23
CCN(CC)c1ccc(C=C2C(=O)OC3(CCCC3)OC2=O)cc1	-0.1	110	72*	-96
CN(C)S(=O)(=O)N=C1C=CC(=NS(=O)(=O)N(C)C)C=C1	-0.15	88*	10	-3
O=C(c1ccc(Cl)cc1)c1c[nH]c2ccccc2c1=O	-1.2	.	-15	.
Cc1ccc(S(=O)(=O)N(CCO)Cc2cc3cc(C)c(C)cc3[nH]c2=O)cc1	0.15	102	32	17
O=C(CSc1n[nH]c(Cc2ccccc2)n1)NC1CCCCC1	0.85	98	-9	-9
COc1ccc(NC(=O)c2ccc3c(c2)CCN3S(=O)(=O)c2ccccc2)cc1	.	105	.	.
O=C1C=CC(=O)N1c1ccc(N2CCOCC2)cc1	-0.3	101	93*	-42
O=C(O)c1ccc(Br)c(C(=O)O)c1	-0.5	102	.	-8
Cc1c(-c2ccccc2)sc(N)c1C(=O)N1CCCCC1	0.25	70*	84	-13
O=C1C=CC(=NS(=O)(=O)c2cccs2)C=C1	-1.2	.	.	.
CC(=O)Nc1nc(-c2ccc3c(c2)OCCO3)cs1	0.4	.	.	.
CC(C)CCn1c(=O)c2cccnc2n(CC(N)=O)c1=O	-0.6	102	118	-9
COc1ccc2c(c1)-c1nc(/N=C/c3ccc(C)o3)sc1CC2	-0.4	97	82*	-49
Cc1cc2[nH]c(=O)c(=O)[nH]c2cc1S(=O)(=O)N1CCCCC1	-2.5*	102	39	-14
CCCCn1c(-c2ccc(C)cc2)c(C)n2c3c(=O)n(C)c(=O)n(C)c3nc12	.	104	.	.
Cc1scc(-c2ccccc2)[n+]1CCO	-0.25	104	54*	-3
Cc1ccc(NC(=O)c2cc3c(Cl)nc4ccc(C)cc4c3s2)c(Cl)c1	.	63*	.	.
COc1cc2c(cc1OC)CN(c1ccc3ccccc3n1)CC2	-0.15	89*	-27	-5
SMILES	AID504770	Polio RdRp inh	MbtI inh	MenB inh
CCN1CCN(CCC(=O)Nc2ccc(C)cc2)CC1	-0.1	100	-1	37*
c1ccc(OCCSc2nc3ccccc3[nH]2)cc1	0.25	101	-1	-1
Cc1ccc(C)n1CC(F)(F)F	-0.15	100	-5	.
CS(=O)(=O)c1nc2ccccc2s1	0.35	89*	.	7
Cn1cnc2c1c(=S)[nH]c(=O)n2Cc1ccccc1	-0.9	82*	.	-27
CC1=C(C)NC(=S)SC1	1.6	99	97*	-20
COC(=O)c1sc(NC(=O)COc2ccc(OC)cc2)c(C#N)c1C	-0.5	83*	.	-20
CCCNC(=O)c1nc(-c2ccc(Cl)cc2)n2c1CCCCC2	1.8	105	-7	-28
NC(=O)C1(c2ccccc2)CCC(=O)N1c1ccccc1 (stereo not drawn)	-1.1	.	-9	.
O=C(NOC(=O)c1cccs1)c1ccccc1	-2.6*	101	5	-14
O=c1c2c([nH]c3ccccc13)CCCCC2	-0.55	100	20	35*
O=c1[nH]c2ccccc2cc1CN(CC1CCCO1)S(=O)(=O)c1ccccc1 (stereo not drawn)	-0.3	101	61	19
NC(=O)c1ccccc1NC(=O)CC1(CC(=O)O)CCCC1	0.65	104	0	.
NCC1CCN(Cc2ccccc2)C1 (stereo not drawn)	0.45	103	34	28*
N#CC(C#N)=C/C=C(\Sc1nnnn1-c1ccccc1)c1ccccc1	-0.35	98	84*	-10
CN(C)C(CNCc1ccc(-n2cnc3ccccc32)cc1)c1ccco1 (stereo not drawn)	1.3	101	5	32*
Cn1cccc1Cc1nnc(SCC(=O)Nc2ccccc2C(F)(F)F)n1CCc1ccccc1	-0.35	101	2	-5
CCc1ccc(C2=CC(=O)C=CC2=O)cc1	-0.15	102	43	2
CN(C)c1ccc(NC(=S)c2ccccn2)cc1	-1.2	103	68*	-61
CCN(CC)c1ccc(C=C2C(=O)OC(c3ccccc3)OC2=O)cc1 (stereo not drawn)	-0.7	115	.	-8

Compound activity deposited in PubChem BioAssay by ICCB-Longwood Screening Facility, Harvard Medical School.
